# From PubChem BioAssay
# Calls of active or inactive are those of the source.
# Assay: small-molecule binders of probe aLefty1, primary screen, biochemical, small-molecule microarray, 635/667 nm fluorescence (AID 1153);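 also: score merges spot fluorescence with signal-to-noise ratio from the scanned slide images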
# Settings: higher = more signal
row,SMILES,composite z-score
1,COc1cc(CO)cc(I)c1O[C@H]1C=C(C(=O)NCCO)C[C@@H](NC2CCCCCC2)[C@@H]1O,0.0313
2,O=C1C2C=CC(C(O)c3cccs3)N(Nc3ccc([N+](=O)[O-])cc3)C2C(=O)N1c1ccccc1 (stereo not drawn),-0.105
3,CCOC(=O)C[C@H]1[C@H](OC(=O)c2ccccc2-c2ccccc2)[C@@H](NC(=O)C2CCCCC2)c2cc(OCCCO)ccc2N1C(=O)c1ccc2ccccc2n1,-0.167
4,COC(=O)[C@@]1(Cc2ccc(F)cc2)[C@H]2c3cc(C(=O)N4CCCC4)n(Cc4ccccn4)c3C[C@H]2CN1C(=O)c1ccccc1,0.0479
5,C=C(CCCC)/C(=C/C[C@H](OC(=O)c1ccncc1)c1ccccc1OCCO)c1cc(C(=O)OC)ccc1OC,0.165
6,O=C(NCc1ccccc1)[C@@H]1c2ccccc2C(=O)N(Cc2cc(C(F)(F)F)cc(C(F)(F)F)c2)[C@H]1c1ccc(CO)cc1,0.0004
7,COc1ccc([Si](C)(C)[C@H]2[C@H](CCO)O[C@@]3(C(=O)N(Cc4ccc(NC(=O)[C@H](C)O)cc4)c4ccccc43)[C@@H]2C)cc1,-0.0984

# Assay: PSAC antagonists in infected red cells, primary screen, cell-based, P. falciparum Indochina, OD700, 1 h (AID 1154)
# Settings: P. falciparum Indochina infected RBC osmotic lysis, higher = more signal, called active from +8 up or from −8 down
row,SMILES,z-score
1,CC(C)C(=C=CC[C@H](O)c1ccccc1OCCO)C[C@H](O)COCc1ccccc1,13.2 (active)
2,CC(C)NC(=O)[C@@]1(c2ccc([N+](=O)[O-])cc2)CC(=O)N(CC23CC4CC(CC(C4)C2)C3)[C@@H]1c1ccc(CO)cc1,2.3 (inactive)
3,CC(C)=C1C(=O)C(c2ccccc2)=C2CN3C(=O)N(CCc4ccccc4)C(=O)[C@]3(C)[C@H]21,28.2 (active)
4,[N-]=[N+]=Nc1ccccc1[C@H]1OC(c2ccc(OCCCO)cc2)=N[C@@]1(Cc1ccccc1)C(=O)NCC(O)CO (stereo partly drawn),33.6 (active)
5,COCCCNC(=O)[C@@]1(CCS(=O)(=O)c2ccccc2)COC(c2ccc(OCCCO)cc2)=N1,29.2 (active)
6,CC(C)(C)N1CC=CC23O[C@@H]4C=CCOC(=O)[C@@H]4[C@H]2C(=O)N(CCO)[C@@H]3C1=O (stereo partly drawn),0.55 (inactive)
7,CN(C)CCCCNC(=O)[C@H]1C[C@H]2C(=O)NCC(=O)N2[C@H]1c1ccc(O)cc1,2.9 (inactive)
8,CC(C)C(O)C1C=CC2C(=O)NC(=O)C2N1Nc1ccccn1 (stereo not drawn),-0.292 (inactive)
9,O=C1C2C=CC(C(O)c3ccc([N+](=O)[O-])cc3)N(Nc3ccccc3F)C2C(=O)N1c1ccccc1 (stereo not drawn),9.91 (active)
10,CN(C)CCCC[C@@H]1NC(=O)[C@@H]2C[C@H](C(=O)NCCCCCN)[C@H](c3cccc(OCCO)c3)N2C1=O,1.11 (inactive)
11,CC1CC/C=C\[C@H]2OC34C=CCN(Cc5ccccc5)C(=O)[C@H]3N(CCCCCCO)C(=O)[C@@H]4C2C(=O)O1 (stereo partly drawn),-0.107 (inactive)
12,C=CCC(OC(C)=O)[C@@H]1[C@@H](N(Cc2cccc3ccccc23)C(=O)c2ccc(-c3ccccc3)cc2)c2cc(OCCCO)ccc2N1C(=O)Cc1ccc2ccccc2c1 (stereo partly drawn),0.36 (inactive)
13,CC(C)NC(=O)[C@@]1(C)c2ccccc2C(=O)N(Cc2ccccc2)[C@H]1c1ccc(CO)cc1,4.68 (inactive)
14,COC(=O)[C@@]1(Cc2ccccc2)[C@H]2c3cc(C(=O)N4CCCC4)n(Cc4ccc(OC)c(OC)c4)c3C[C@H]2CN1C(=O)c1ccccc1,1.76 (inactive)
15,O=C1C[C@@](C(=O)NCc2ccccc2)(c2ccc([N+](=O)[O-])cc2)[C@@H](c2ccc(CO)cc2)N1C1CCCCC1,0.661 (inactive)
16,[N-]=[N+]=Nc1ccccc1[C@@H]1OC(c2ccc(OCCCO)cc2)=N[C@]1(CCS(=O)(=O)c1ccccc1)C(=O)NCC(O)CO (stereo partly drawn),28.9 (active)
17,CCOC(=O)C[C@H]1[C@H](OC(=O)c2ccccc2-c2ccccc2)[C@@H](NC(=O)c2ccc3ccccc3c2)c2cc(OCCCO)ccc2N1C(=O)Cc1ccc(OC)cc1,4.15 (inactive)
18,CCOC(=O)C[C@H]1[C@H](OC(=O)Cc2ccc3c(c2)OCO3)[C@@H](NC(=O)Cc2ccc(OC)cc2)c2cc(OCCCO)ccc2N1C(=O)Cc1ccc(OC)cc1,10.7 (active)
19,Cc1ccc(C(C)CC(O)C2C=CC3C(=O)N(C)C(=O)C3N2Nc2ccccc2)o1 (stereo not drawn),2.46 (inactive)
20,Cc1ccc(S[C@]2(C(=O)NCC(F)(F)F)CC(=O)N(Cc3ccccc3C(F)(F)F)[C@@H]2c2ccc(CO)cc2)cc1,1.4 (inactive)
21,COC(=O)[C@]1(Cc2ccccc2)N=C(c2ccc(OCCCO)cc2)O[C@@H]1c1ccccc1CN=[N+]=[N-],27.2 (active)
